# “And” between values parts separate entries of the source, which are not always exact repeats. Equal entries are not always repeated.
# Key:
# Type in all cases: functional
# [1] = molecular target: Solute carrier family 2, facilitated glucose transporter member 1 (Homo sapiens) (UniProt P11166); assay: ST_JUDE_LEISH: Cytotoxicity at 2uM final concentration against transgenic Leishmania Mexicana promastigotes LmGLUT1 that are glucose transport deficient and complemented with the human glucose transporter GLUT1. Activity is measured by DNA content using SYBR green in vitro
# Chain of Solute carrier family 2, facilitated glucose transporter member 1 (Homo sapiens) (P11166 whole entry): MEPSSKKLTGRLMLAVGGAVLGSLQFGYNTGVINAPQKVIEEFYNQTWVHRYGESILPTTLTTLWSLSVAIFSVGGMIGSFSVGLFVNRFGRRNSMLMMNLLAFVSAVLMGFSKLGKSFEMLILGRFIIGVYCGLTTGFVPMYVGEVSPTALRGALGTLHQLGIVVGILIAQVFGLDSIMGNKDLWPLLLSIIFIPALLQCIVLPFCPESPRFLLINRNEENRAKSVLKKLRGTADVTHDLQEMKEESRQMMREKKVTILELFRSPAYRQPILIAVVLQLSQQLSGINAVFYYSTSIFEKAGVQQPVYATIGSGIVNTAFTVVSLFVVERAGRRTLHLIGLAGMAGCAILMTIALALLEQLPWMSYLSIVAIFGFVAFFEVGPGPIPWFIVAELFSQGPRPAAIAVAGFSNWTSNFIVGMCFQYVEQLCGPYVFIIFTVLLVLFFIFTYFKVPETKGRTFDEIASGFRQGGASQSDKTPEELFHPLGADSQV
# [2] = molecular target: Hexose transporter 1 (Plasmodium falciparum) (UniProt O97467); assay: ST_JUDE_LEISH: Cytotoxicity at 2uM final concentration against transgenic Leishmania Mexicana promastigotes LmPfHT that are glucose transport deficient and complemented with the Plasmodium falciparum hexose transporter. Activity is measured by DNA content using SYBR green in vitro
# [3] = molecular target: Glucose transporter (Leishmania mexicana) (UniProt O61059); assay: ST_JUDE_LEISH: Cytotoxicity at 2uM final concentration against transgenic Leishmania Mexicana promastigotes LmGT2 that are glucose transport deficient and complemented with the L. Mexicana glucose transporter 2. Activity is measured by DNA content using SYBR green in vitro
SMILES,inhibition [1],inhibition [2],inhibition [3]
Cc1ccc(C(C)C)cc1CON1C(=N)N=C(N)NC1(C)C,11.2%,10.7%,10.9%
Cc1cccc2nc(-c3ccc(-c4cccc(CNCc5ccc(S(C)(=O)=O)cc5)c4)s3)[nH]c12,12.5%,9.13%,9.52%
CC(Nc1cc(-c2ccccn2)nc(-c2ccccn2)n1)c1ccccc1 (configuration not stated),23.4%,12.8%,17.5%
Oc1nc(Cc2ccccc2)nc2ccc(Cl)cc12,2.13%,2.54%,4.12%
Cc1nn(-c2ccccc2)nc1C(=O)N(Cc1ccc(-c2ccc(CNCCc3ccc(S(C)(=O)=O)cc3)cn2)cc1)C1CC1,3.23%,3.85%,2.91%
CC(C)Nc1cc(C(=O)N[C@@H](Cc2ccccc2)[C@H](O)CNCc2cccc(C(F)(F)F)c2)c(F)c(N2CCCCS2(=O)=O)c1,7.12%,6.09%,7.07%
CC(C)(C)C1CC(=O)CC2C(=O)N(C3CCCCC3)C(=O)C21 (configuration not stated),4.51%,2.76%,3.68%
O=C(NC1CCCCC1)N(Cc1ccc(-c2ccc(CNCc3ccc4c(c3)OCO4)cc2)cc1)C1CCN(Cc2ccccc2)CC1,2.03%,1.63%,1.56%
O=C(NCCCCN1CCC(c2ccc3c(c2OCC2CC2)CCCC3)CC1)c1ccc(NC(=O)c2ccc(Cl)cc2)cc1,7.74%,6.44%,8.96%
COc1ccc2nccc([C@@H](O)CN3C4CCC3CC(NCc3ccc5c(n3)NC(=O)CS5)C4)c2n1 (some centres not stated),1.63%,1.76%,-2.06%
CNC(=O)C1Cc2c([nH]c3cc(Cl)ccc23)C2(CCN(CCc3ccccc3)CC2)N1 (configuration not stated),0.42%,1.39%,1.5%
CCc1ccc(CN2CCC(NC(=O)c3cc(-c4ccc(N(C)C)cc4)cs3)C2)cc1 (configuration not stated),1.27%,4.08%,6.01%
CN(Cc1cccc(C#N)c1)C1CCN(c2cc(NC(=O)c3ccc(F)cc3)ccn2)CC1,3.29%,2.12%,4.06%
CCN(CC)CCN(Cc1ccc(-c2ccc(C(F)(F)F)cc2)cc1)C(=O)Cn1c(CCc2cc(F)cc(F)c2)nc(=O)c2ccccc21,1%,1.07%,1.47%
CCCOc1ccc(C=C(CC(=O)O)c2nc3ccccc3s2)cc1OCC,2.27%,2.53%,-7.54%
COc1ccc(N(c2nc(-c3cc(Cl)ccc3Cl)cs2)C2CCNC2)cc1 (configuration not stated),4.89%,4.65%,1.24%
CCN(CC)CCN(Cc1ccc(-c2ccc(C(F)(F)F)cc2)cc1)C(=O)Cn1c(CCc2cccc(F)c2F)cc(=O)cc1-c1ccccc1,1.88%,3.45%,-1.71%
COc1ccc(C2=C(Nc3ccc4oc5ccccc5c4c3)c3ccccc3C2=O)cc1,0.72%,-0.17%,0.33%
Nc1ccc(-c2csc(Nc3ccncc3)n2)cc1,2.7%,1.93%,2.21%
O=C(Nc1ccc(-c2ccc(-c3nc4cc(C(F)(F)F)ccc4[nH]3)s2)cc1)c1ccoc1,0.13%,-0.79%,-1.02%
CCC[C@@H]([C@@H](CC1CCCCC1)C(=O)N[C@H](C(=O)Nc1nccc(N)n1)C(C)(C)C)N(O)C=O,3.28%,4.83%,4.24%
CC(=O)N/N=C/[C@H](CCc1ccccc1)NC(=O)[C@H](CC(C)C)NC(=O)c1ccc(F)cc1,6.34%,4.34%,4.68%
O=C(Nc1ccc(Cl)cc1)Nc1cccc(-c2ccc(-c3nc4ccccc4[nH]3)cc2)c1,2.09%,1.83%,1.94%

SMILES,inhibition [1],inhibition [2],inhibition [3]
COc1ccc2c(C)cc(NCCCN(C)C)nc2c1,0.02%,-0.64%,-1.1%
O=C(/C=C/c1ccc(Cl)c(Cl)c1)NCCCCCN1CCC(NC(=O)Nc2ccc([N+](=O)[O-])cc2)CC1,-0.34%,1.11%,-0.43%
Cc1cccc2nc(-c3ccc(-c4cccc(CN5CCC(C(N)=O)CC5)c4)s3)[nH]c12,-1.68%,2.17%,1.29%
Cc1cccc2nc(-c3cccc(-c4ccc(NC(=O)Cc5ccc[n+]([O-])c5)cc4)c3)[nH]c12,0.18%,1.16%,0.56%
CC1(C)NC(N)=NC(=N)N1OCCCNC(=O)c1ccc([N+](=O)[O-])cc1,4.23%,3.33%,3.92%
Cc1cnn(-c2cccc(C(=O)NC3CCC(CCN4CCc5ccc(C#N)cc5CC4)CC3)c2)c1 (configuration not stated),1.35%,6.24%,-0.22%
CC(C)C1=CC(=NOS(=O)(=O)c2ccccc2)C=C(C(C)C)C1=O,0.62%,4.11%,-0.38%
COc1ccc2c(=NN=Cc3ccccc3F)cc(C)[nH]c2c1,1.77%,1.74%,0.39%
CN1CCN(CCCN(Cc2csc(-c3ccc(CNCc4ccccc4)cc3)n2)C(=O)Nc2ccc3ccccc3c2)CC1,2.94%,4.46%,0.42%
Cn1c(Sc2ncnc3sccc23)nc2ccccc21,2.32%,2.23%,2.32%
O=C(Nc1ccc(F)c(C(F)(F)F)c1)N[C@H]1CCN(CCCCCNC(=O)C2CC2c2ccc(Cl)c(Cl)c2)C1 (some centres not stated),-0.22%,-0.44%,-2.52%
CC(=O)N1N=C(c2ccccc2)Sc2c1nc(-c1ccc(Cl)cc1)n2C(C)=O,1.37%,1.41%,3.09%
CN1CCC(NCc2ccc(-c3cccc(S(=O)(=O)NCC4CCCO4)c3)cc2)CC1 (configuration not stated),0.62%,3.18%,6.61%
O=C(CCC1CCCCC1)NCCNc1cccc2ccccc12,-0.06%,-0.34%,-3.97%
c1ccc2c(NCCCCCCCCNc3ccnc4ccccc34)ccnc2c1,-0.47%,0.85%,1.12%
Cc1ccc(C(=O)Nc2cccc([N+](=O)[O-])c2)cc1S(=O)(=O)N1CC(C)CC(C)C1 (configuration not stated),6.34%,5.86%,0.08%
Cc1[nH]c2cc(F)ccc2c(=O)c1Cc1ccc(Cl)cc1.Cc1[nH]c2cccc(F)c2c(=O)c1Cc1ccc(Cl)cc1,23.5% and 29.2%,37.3% and 55.7%,14.3% and 15%
Cc1cc2cc(NC(=O)Nc3ccnc4ccccc34)ccc2n1C,0.22%,0.43%,0.82%
CN1CCN(c2ccc(-c3cccc(NC(=O)c4cccc([N+](=O)[O-])c4)c3)nn2)CC1,3.29%,1.6%,1.84%
CCN1CCC(N(Cc2ccc(-c3ccc(C(F)(F)F)cc3)cc2)C(=O)Cn2c(CCc3cccc(F)c3F)cc(=O)c3c2CCC3)CC1,1.27%,0.83%,0.64%
CCOc1cc(C2C(C(=O)OC(C)C)=C(C)NC3=C2C(=O)CC(c2ccc(Cl)cc2)C3)ccc1OC(C)=O (configuration not stated),6.58%,6.64%,6.55%
COc1ccc(C(C(=O)NC2CCN(C[C@H](O)c3ccnc4ccc(OC)cc34)CC2)N2CCN(Cc3ccccc3)CC2)cc1 (some centres not stated),0.34%,0.74%,-0.21%
Fc1ccccc1COc1ccc(Nc2ncnc3ccc(-c4nnc(C(F)(F)F)o4)cc23)cc1Cl,6.41%,5.31%,2.13%

SMILES,inhibition [1],inhibition [2],inhibition [3]
OC(CNCc1ccccc1OCc1ccccc1)c1cccc(I)c1 (configuration not stated),3.99%,5.42%,0.61%
O=C(/C=C/c1ccc(Cl)c(Cl)c1)NC1CCN(Cc2ccc(O)cc2)CC1,1.47%,0.53%,-3.54%
O=C(Nc1cccc(-c2cccc(-c3nc4cc(F)ccc4[nH]3)c2)c1)c1ccoc1,2.86%,1.64%,4.95%
Cc1ncc([N+](=O)[O-])n1CCOC(=O)NC(Nc1ccc(Br)cc1)C(Cl)(Cl)Cl (configuration not stated),2.8%,0.15%,-1.63%
COc1c(CCNCCCCNCCc2cc(Cl)c3ccccc3c2OC)cc(Cl)c2ccccc12,102%,100%,105%
CCCNc1nc(NCc2c(C)cccc2C)nc(NC(C)(C)C)n1,6.93%,8.23%,1.74%
CN(C)c1cc(C(=O)N[C@@H](Cc2ccccc2)[C@H](O)CNC2CCCCC2)cc2[nH]ccc12,5.43%,4.72%,7.44%
CCN(CC)CCN(Cc1ccc(-c2ccc(C(F)(F)F)cc2)cc1)C(=O)Cn1c(CCc2c(F)cccc2F)nc(=O)c2ccccc21,4.96%,4.88%,5.59%
COc1cccc(C2CCN(CCN3CCC(NC(=O)c4ccc(-c5ccc(C#N)cc5)cc4)CC3)CC2)c1,-1.18%,0.31%,0.19%
CCCCNC(=O)C(C)NC(=O)c1ccc(O)c(-c2ccc(Cl)c(Cl)c2)c1 (configuration not stated),-0.19%,-0.53%,0.05%
COc1cc(Cc2cnc(N)nc2N)cc(OCC(C)(C)C(=O)O)c1OC,-1.6%,-1.08%,-0.23%
CC1CCC2(CC1)N=C(N)N=C(N)N2OCc1cc2ccccc2c2ccccc12 (configuration not stated),3.83%,2.5%,2.97%
Cc1cccc(CC2CC(=O)N(c3ccc([N+](=O)[O-])cc3)C2=O)c1 (configuration not stated),7.63%,7.62%,7.64%
Cc1csc(-c2ncc(OC[C@@H](N)Cc3ccccc3)cc2-c2ccc3[nH]nc(C)c3c2)c1,2.54%,0.85%,-0.58%
Cc1cc(N[C@@H](Cc2ccccc2)C(=O)NCc2cccs2)nc(NCCc2cccnc2)n1,1.39%,1.61%,1.02%
Cc1ccc(C)c2sc(N(CCCn3ccnc3)C(=O)c3ccco3)nc12,4.42%,5.62%,5.23%
COc1cccc(CN2CCC(N3CCc4cc(NC(=O)c5cc(C)on5)ccc43)C2)c1OC (configuration not stated),1.63%,5.08%,4.28%
CN(C)CCN(Cc1ccccc1-c1ccc(CNCCc2ccccc2)cc1)C(=O)NC1CCCCC1,3.67%,3.66%,0.85%
O=C(Nc1cccc(-c2ccc(CN3CCC(O)CC3)cc2)c1)c1ccc(Cl)cc1,2.51%,3.64%,1.52%
FC(F)(F)c1cccnc1N1CCC(Nc2nc3cc(Cl)ccc3[nH]2)CC1,5.58%,1.96%,3.47%
CCc1cc(COc2ccc(CNCCC(C)C)cc2I)c(OCc2ccccc2)c(COc2ccc(CNCCC(C)C)cc2I)c1,-0.25%,-3.29%,3.76%
CCC(C)Oc1ccc2nc(N)nc(N)c2c1Cl (configuration not stated),41.2%,55.9%,30%
Cc1nnc2c(N(C(=O)NCCc3ccccc3)C(=O)NCCc3ccccc3)cc3cc(Cl)ccc3n12,11.2%,10.1%,8.99%
